Reference: PubChem BioAssay (NCI)
Compounds without any hit were thinned out: in the full panel of roughly 83,000, 20% have a hit.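 The endpoint reported here, percent growth, reads 100 for growth as untreated, 0 for no net growth and -100 for all cells dead.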 Activity calls are given as the source filed them. The calls were made as follows: active = growth percent below 10; inactive = the rest.

These compounds were tested on MDA-MB-468 breast (assay: NCI-60 one-dose screen, 48 h (100 = growth as untreated, 0 = no growth, -100 = all killed)). Details: 10 µM unless noted.

| Compound | growth |
| --- | --- |
| CC1(C)C(=O)/C(=C\c2ccccn2)C[C@]2(C)[C@H]3CC[C@@H]4[C@@H](C(=O)/C=C/c5ccccn5)CC[C@@]4(C)[C@]3(C)CC[C@@H]12 | -50.6% (active) |
| OC(CNc1ccnc2cc(Cl)ccc12)CNc1ccnc2cc(Cl)ccc12 | -67.9% (active) |
| C=C(C)[C@@H]1CC[C@]2(C(=O)O)CC[C@]3(C)[C@H](CC[C@@H]4[C@@]5(C)C/C(=C/c6cccc(I)c6)C(=O)C(C)(C)[C@@H]5CC[C@]43C)[C@@H]12 | 25.6% (inactive) |
| Cn1c(=O)c(F)c(Nc2ccc(I)cc2F)c2c(=O)n(C[C@@H](O)CO)cnc21 | 77.9% (inactive) |
| COc1ccc(S(=O)(=O)Nc2cc(/C=C\c3cc(OC)c(OC)c(OC)c3)ccc2OC)cc1 | 7.65% (active) |
| CN1CCN(CCCOc2ccc3nc(Nc4ccc(Cl)c(C(F)(F)F)c4)ccc3c2)CC1 | 69.5% (inactive) |
| C[n+]1c(/C=C\C=C\N2CCCCC2)sc2ccccc21 | -17% (active) |
| CCCCNC(=O)Oc1ccc(/C(=C(/C)Cc2ccc(OC)cc2)c2ccc(OCCN(CC)CC)cc2)cc1 | 76.3% (inactive) |
| N=C(N)c1ccc(-c2ccc(-c3ccc(Cl)cc3)o2)o1 | -21.5% (active) |
| Cc1csc(/N=C(N)/N=C(\N)c2cccc(Br)c2)n1 | 79.7% (inactive) |
| CN(C)CCN=c1nc2c(c(N)n1-c1ccccc1)c(=S)n(-c1ccccc1)c(=S)n2-c1ccccc1 | -34.6% (active) |
| CN(C)c1ccc(/C=c2\sc3nc4ccccc4n3c2=O)cc1 | 78.4% (inactive) |
| COc1ccc(-c2nc3sc(C)nn3c2-c2nc3cc(C)c(C)cc3[nH]2)cc1 | 113% (inactive) |
| COc1cc(-c2cc3cnccc3c3nc(N)c4ccncc4c23)cc(OC)c1OC | 8.5% (active) |
| COC(=O)c1nc(-c2ccccc2)oc1S(=O)(=O)NCC(c1ccc(Cl)cc1)N1CCOCC1 (stereo not given) | 29.9% (inactive) |
| Oc1ccc([S+](c2ccc(O)cc2)c2ccc(O)cc2)cc1 | 98% (inactive) |
| O=S(=O)(c1ccccc1)n1cc2c(c1-c1ccccc1)CCc1sc(Nc3ccccc3)nc1-2 | 73.3% (inactive) |
| S=C(c1ccc2c(c1)OCO2)N1CCN(c2ccccc2Cl)CC1 | 80.8% (inactive) |
| Oc1ccc(CSc2nnc(-c3ccncc3)o2)c2cccnc12 | 11.9% (inactive) |
| COc1cc(Nc2nc3ccccc3cc2C(=O)Nc2ccc(F)c(F)c2)cc(OC)c1OC | 4.15% (active) |

| Compound | growth |
| --- | --- |
| CC(=O)c1cc2c(N)c(C(=O)Nc3cccc4ccncc34)sc2nc1C | 71.6% (inactive) |
| O=C1/C(=C/C(Cl)=C/c2ccccc2)SC(=S)N1CCc1ccc(O)cc1 | -36.2% (active) |
| O=C1C2=C(C(=O)c3ccccc31)C(O)(S(=O)(=O)O)C(O)(S(=O)(=O)O)C1N=CC=CC21 (stereo not given) | 18.4% (inactive) |
| O=C(CSc1nc2ccccc2c(=O)n1-c1ccc(Cl)cc1)N/N=C/c1ccc(Oc2ccc(Cl)cc2)cc1 | -18.6% (active) |
| CCCCn1c(-c2ccc(F)cc2)nc2cc(OC)c(OC)cc2c1=O | 115% (inactive) |
| COc1cc(-c2cc3ncccc3c3nc(N)c4cccnc4c23)cc(OC)c1OC | -3.2% (active) |
| Nc1ccc(F)cc1F | 92.7% (inactive) |
| CCCC1OC(c2ccc(C(C)C)cc2)OCC1CC (stereo not given) | 97.6% (inactive) |
| Nc1[nH]nc(Nc2ccccc2)c1-c1nc2ccccc2s1 | 17.5% (inactive) |
| Cc1ccc(-n2nnc(C3=NCCc4c3[nH]c3ccc(Cl)cc43)c2C)cc1 | 71.5% (inactive) |
| CN(C)C=Nc1cc(Cl)ccc1Cl | 102% (inactive) |
| CCCNc1nc2ccccc2c2c1S(=O)(=O)c1ccc(Cl)cc1C2=O | 3.32% (active) |
| CNc1ccc(Br)cc1-c1n[nH]c(=O)[nH]c1=O | 120% (inactive) |
| CNc1nc(NC2CCCC2)nc(Sc2ccc(OC)cc2)n1 | 42.5% [100 µM] (inactive) |
| COc1cc(/C=C/c2cc(/C=C/c3ccc(O)c(OC)c3)n(-c3ccc(Cl)cc3)c(=O)n2)ccc1O | 76.4% (inactive) |
| O=C1Nc2ccccc2/C1=C/c1ccc(OCC(=O)c2ccccc2)cc1 | 94.6% (inactive) |
| CCC1C(=O)COC1=O (stereo not given) | 103% (inactive) |
| COc1ccc(C2=Nn3c(nnc3-n3nc(C)cc3C)SC2)cc1 | 22.2% (inactive) |
| CC(C)c1ccc(C(=O)OC(=O)c2ccc(C(C)C)cc2)cc1 | 110% (inactive) |
| COc1ccc(-c2nc3sccn3c2-c2ccnc(S(C)(=O)=O)n2)cc1 | -25.9% (active) |
